# From publication PMC4336329 (PLoS ONE, 2015)
# Among all 310,000 compounds or so, about 14,000 (4.5%) showed an effect of 50% or more. Effects have a minus sign here. The entries come from a sample that favours strong results as a whole.
# Target: human ether-à-go-go-related gene (hERG) potassium channel (human, UniProt Q12809)
# Experiment: primary screen, population patch clamp on CHO cells stably expressing hERG; higher = less effect of the substance
# 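Further: peak tail current of the secondary pulse compared with the same well before compound.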
# human ether-à-go-go-related gene (hERG) potassium channel, sequence (Q12809 whole entry, looked up): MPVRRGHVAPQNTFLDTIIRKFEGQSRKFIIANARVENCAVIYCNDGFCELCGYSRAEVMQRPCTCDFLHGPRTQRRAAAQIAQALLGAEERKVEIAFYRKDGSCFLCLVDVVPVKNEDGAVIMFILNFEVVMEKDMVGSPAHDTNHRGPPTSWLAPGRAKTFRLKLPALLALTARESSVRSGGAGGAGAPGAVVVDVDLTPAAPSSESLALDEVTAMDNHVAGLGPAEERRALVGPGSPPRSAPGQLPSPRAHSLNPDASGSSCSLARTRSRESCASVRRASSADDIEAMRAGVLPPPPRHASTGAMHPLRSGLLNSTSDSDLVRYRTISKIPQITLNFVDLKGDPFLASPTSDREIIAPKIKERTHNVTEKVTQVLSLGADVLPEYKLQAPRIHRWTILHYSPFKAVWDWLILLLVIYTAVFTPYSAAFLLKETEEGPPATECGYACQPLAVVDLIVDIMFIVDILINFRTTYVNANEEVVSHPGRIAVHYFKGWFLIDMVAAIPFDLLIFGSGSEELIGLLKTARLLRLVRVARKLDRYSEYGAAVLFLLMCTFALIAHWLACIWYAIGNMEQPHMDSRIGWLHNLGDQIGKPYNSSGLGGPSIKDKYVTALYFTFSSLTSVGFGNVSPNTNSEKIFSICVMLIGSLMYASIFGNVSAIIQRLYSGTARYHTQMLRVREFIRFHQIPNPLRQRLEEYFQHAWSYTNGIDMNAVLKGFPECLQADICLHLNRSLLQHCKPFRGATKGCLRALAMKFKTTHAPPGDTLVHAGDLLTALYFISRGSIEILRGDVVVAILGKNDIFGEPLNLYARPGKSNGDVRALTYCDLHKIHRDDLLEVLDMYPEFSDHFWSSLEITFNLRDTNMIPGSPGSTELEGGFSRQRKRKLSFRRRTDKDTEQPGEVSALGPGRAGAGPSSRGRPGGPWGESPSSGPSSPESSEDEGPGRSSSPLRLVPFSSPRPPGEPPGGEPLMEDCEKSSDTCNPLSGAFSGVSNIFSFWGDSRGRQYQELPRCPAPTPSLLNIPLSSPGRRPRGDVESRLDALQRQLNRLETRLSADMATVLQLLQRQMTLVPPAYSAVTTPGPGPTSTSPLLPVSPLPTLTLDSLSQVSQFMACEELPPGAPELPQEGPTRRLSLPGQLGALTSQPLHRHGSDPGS
row,Structure (SMILES),"hERG current change (%, negative = inhibition) at 10uM"
1,CCCCn1c(=NC(C)=O)c(C#N)cc2c(=O)n3cccc(C)c3nc21,-31%
2,Cc1cc(C(=O)COC(=O)c2ccncc2)c(C)n1Cc1ccco1,13.7%
3,O=C(NCCN1C(=O)S/C(=C\c2ccc(Cl)c(Cl)c2)C1=O)C1COc2ccccc2O1 (stereo not drawn),-9.28%
4,CCC(=O)NC(=S)Nc1ccc(NC(=O)COc2ccc(Cl)cc2Cl)cc1,10.7%
5,O=C(Nc1ccc(Cl)cc1)c1cccc(S(=O)(=O)Nc2ccccn2)c1,-6.23%
6,NNC(=O)CN1C(c2ccc(Br)cc2)=Nc2ccc(Br)cc2C1c1ccccc1 (stereo not drawn),-30.8%
7,CN(c1ccccc1)S(=O)(=O)c1cccc(C(=O)NCc2ccccc2)c1,-18.3%
8,C/C(=N\NC(=O)Nc1ccccc1)c1ccccc1,9.14%
9,COCCCn1c(=NC(=O)c2ccncc2)c(C#N)cc2c(=O)n3cccc(C)c3nc21,-68%
10,Cc1ccccc1C(=O)Nc1ccnn1C1CCN(Cc2cnn(C)c2)CC1,-26.5%
11,COc1ccc(C)cc1S(=O)(=O)N(CC(=O)N1CCCC1)c1ccc(C)cc1,-53%
12,COc1ccc(-c2onc(C)c2-c2cnn(-c3ccccc3)c2)c(O)c1,3.71%
13,O=C(CC1C(=O)NCCN1Cc1cccc(F)c1)NC1CCC1 (stereo not drawn),-3.12%
14,COc1ccc(-n2c(CN3CCC(C(N)=O)CC3)nc3ccc([N+](=O)[O-])cc3c2=O)c(OC)c1,-3.9%
15,COc1ccc(NC(=O)N2CCN(S(=O)(=O)c3ccc(F)cc3)CC2)c(OC)c1,-6.4%
16,CCc1ccc(OCC(=O)NC(=S)Nc2ccc(C)cc2C)c(Br)c1,7.39%
17,CCCCCn1c(N(C)Cc2ccccc2)nc2c1c(=O)[nH]c(=O)n2C,-17.1%
18,Cl.N=c1sccn1CC(=O)Nc1ccc(Cl)c(S(=O)(=O)N2CCOCC2)c1,-50.4%
19,COC(=O)C1CSc2[nH]c(=O)sc2C1c1ccc(OC)c(OC)c1 (stereo not drawn),0.0419%
20,CC(CS(=O)(=O)c1ccc2c(c1)NC(=O)CS2)C(=O)NCc1ccccc1Cl (stereo not drawn),-0.823%
21,CCN1CCc2c(C#N)c(NCc3ccccc3)nc(N(CC)CC)c2C1,-68.5%
22,CCCCN(C)C(=O)c1cc2cc3cc(OC)ccc3nc2o1,-30.8%
23,CCC(=O)Nc1ccc(N2CCN(CC)CC2)c(Cl)c1,-3.56%

row,Structure (SMILES),"hERG current change (%, negative = inhibition) at 10uM"
1,COc1cccc(NC(C)C(=O)N2CC(C)OC(C)C2)c1 (stereo not drawn),-1.96%
2,COc1ccc(NC(=O)NCCCN2CCCC2=O)cc1,4.11%
3,CN(CC1CCN(CCc2cccc(C(F)(F)F)c2)CC1)C(=O)c1ccc(F)cc1,-70.8%
4,O=C(c1ccco1)N1CCN(S(=O)(=O)c2ccc(Br)s2)CC1,-16%
5,Cc1ccc(S(=O)(=O)Oc2cccc(N3C(=O)C4CC=CCC4C3=O)c2)cc1 (stereo not drawn),-17.3%
6,CC(=O)c1c(N)n(C)c(=O)n(C)c1=O,-4.24%
7,COc1cccc(-c2noc(CCC(=O)NC3CCCC3)n2)c1,7.42%
8,O=C(NC(=S)NCc1cccnc1)c1cc2ccccc2o1,8.71%
9,CN1C(=O)N(C)C(=O)C(CCc2ccncc2)(CCc2ccncc2)C1=O,-51.2%
10,CC(CNC(=O)c1ccc(C#N)cc1)NC(=O)c1ccc(C#N)cc1 (stereo not drawn),-76.6%
11,Cc1cc2c(cc3c(=O)n(CC(=O)NCCCN4CC(C)CC(C)C4)ncn32)s1 (stereo not drawn),-53.4%
12,Cc1ccc(S(=O)(=O)/N=C(/Nc2c(C)n(C)n(-c3ccccc3)c2=O)c2ccc(Cl)cc2)cc1,-57%
13,COc1cccc(N=C2SC(C(=O)Nc3ccc(F)cc3)CC(=O)N2C)c1 (stereo not drawn),-11%
14,COc1ccc(CCN2CCCC(CN(C)Cc3cc(Cl)c(O)c(OC)c3)C2)cc1 (stereo not drawn),-65.7%
15,Cn1c(=O)c(-c2cc(Br)ccc2N)nc2ccccc21,-29.3%
16,COc1ccccc1-c1ccc(Nc2cccc(C(F)(F)F)c2)nn1,15.4%
17,O=C(/C=C/c1ccccc1[N+](=O)[O-])N1CCCCC1,-2.55%
18,CC(C)c1nc2c(s1)CCc1onc(-c3cccc([N+](=O)[O-])c3)c1-2,16.4%
19,COC(=O)c1sccc1NC(=S)N1CCCC(C)C1 (stereo not drawn),14.6%
20,COc1ccc(/C=C(\NC(=O)/C=C/c2ccco2)C(=O)NCCc2nc3ccccc3[nH]2)cc1,-56.6%
21,COc1cc2c(cc1OC)-c1cc(Nc3ccc(C)cc3)nc(=O)n1CC2,-8.97%
22,C/C(CC(=O)NC1CCCCC1)=N\NC(=O)COc1ccc(C)cc1Br,-22.8%
23,CN(C)C(=O)COC(=O)[C@H](Cc1ccccc1)NC(=O)c1ccco1,7.23%

row,Structure (SMILES),"hERG current change (%, negative = inhibition) at 10uM"
1,CN(C)CCCNS(=O)(=O)c1cc(Cl)c(Cl)cc1Cl,-27.8%
2,CCCCNC(=O)CCC(=O)Nc1ccc2nc(N3CCCCC3)cc(C)c2c1,-18.5%
3,Br.CC(C)O.Cc1ccc(-c2csc(Nc3ccccc3)[n+]2CCc2ccccc2)cc1,20.5%
4,COc1ccc(NC(=O)N(CCCN2CCOCC2)Cc2cccnc2)c(OC)c1,5.99%
5,O=C(NCc1cccs1)c1cc2c(s1)CS(=O)(=O)C2,-0.732%
6,COc1ccc(F)cc1CN1CCN(CC(=O)Nc2ccccc2C(=O)NC2CC2)CC1,-87.6%
7,N=c1c2c(-c3ccccc3)c(-c3ccccc3)n(Cc3ccco3)c2ncn1CCCN1CCOCC1,-84.9%
8,CCN(CC)CCCN=C1N[C@@H](c2ccccc2)C(C(=O)OC)=C(C)N1CC,14.6%
9,CCOC(=O)N1CCC(N2Cc3cccc(C(=O)Nc4ccc(CC)cc4)c3C2=O)CC1,-42.6%
10,Nc1ccc(C(=O)N2CCN(S(=O)(=O)c3ccc(Cl)cc3)CC2)cc1[N+](=O)[O-],-46.1%
11,COP(=O)(OC)c1nc(-c2ccc(C)cc2)oc1N1CCCCC1,-10.2%
12,NC(=O)N/N=C/c1cc(Br)ccc1OCC(=O)NCc1ccccc1,-6.43%
13,CCCCc1c(C)nc2ccccc2c1SCCC(=O)O,14.8%
14,Br.O=C(c1ccc(Br)cc1)c1sc(N2CCOCC2)nc1-c1ccccc1,-1.44%
15,COc1ccc(N2CCN(Cc3nc(N)nc(Nc4ccccc4OC)n3)CC2)cc1,-62%
16,O=C(Nc1nccs1)c1cc2sccc2n1Cc1ccc(Cl)cc1,-2.4%
17,CCCCOc1ccc(C(=O)N/C(=C/C=C/c2ccccc2)C(=O)N2CCOCC2)cc1,-5.66%
18,CCOC(=O)c1c(CSc2ccccc2)n(C)c2ccc(O)cc12,21.3%
19,Cl.O=S(=O)(c1ccccc1)N(CC(O)CN1CCCCC1)c1ccccc1 (stereo not drawn),-53.2%
20,O=c1ccc(-c2nc3ccccc3n2Cc2ccccc2Cl)c[nH]1,-11.9%
21,N#Cc1c(N)sc(=S)c2c1CCN(Cc1ccccc1)C2,-5.46%
22,COC(=O)C(C)Sc1ccc2nnc(-c3ccccc3)n2n1 (stereo not drawn),-30.8%
23,CC(C)CC1c2[nH]c3ccccc3c2CCN1CCCn1cccn1 (stereo not drawn),-63.1%

row,Structure (SMILES),"hERG current change (%, negative = inhibition) at 10uM"
1,Cn1c(=O)c(=O)n(C)c2cc(S(=O)(=O)CCC(=O)Nc3ccc(F)cc3)ccc21,-2.6%
2,O=C(/C=C/c1cccs1)Nc1nccs1,15.8%
3,Cc1cc(C(C)(C)C)ccc1OCCCCN1CCCC1,-40%
4,CCOC(=O)c1c(NC(=O)CSc2nnc(Cc3ccccc3)o2)sc(C)c1C,13.8%
5,Cc1cc(C(=O)N2CCN(c3ccc(C(F)(F)F)cn3)CC2)c(C)o1,-21.4%
6,O=C(COC(=O)CCc1c[nH]c2ccccc12)NCc1ccc2c(c1)OCO2,13.2%
7,CC(C)CC(=O)Nc1ccc(-c2nc3ccccc3c(=O)[nH]2)cc1,26.7%
8,O=C(O)c1cccc(S(=O)(=O)N2CC=C(c3ccccc3)CC2)c1,-4.64%
9,CC(C)CCn1c(=O)c2c(nc3n2CCCN3Cc2ccccc2)n(C)c1=O,-37.7%
10,COc1ccc(N2CC(NC(=O)N3CCN(C(=O)c4ccco4)CC3)CC2=O)cc1OC (stereo not drawn),5.5%
11,Cc1cccc(-n2nc3c([n+]2[O-])CCc2nonc2-3)c1C,11.4%
12,CCOc1ccc(C2c3[nH]c4ccccc4c3CCN2CCCn2cccn2)cc1 (stereo not drawn),-68.7%
13,CCn1c(C)c(C(C)=O)c(N2CCN(c3cccc(Cl)c3)CC2)nc1=S,-27.6%
14,Cc1cc(NC(=O)CSc2nc3sc4c(c3c(=O)n2C)CCCC4)no1,7.47%
15,O=C(c1ccc(Cl)cc1)C1CCCN(Cc2ccc3nonc3c2)C1 (stereo not drawn),-34.9%
16,OCCNC(=S)Nc1ccc2c(c1)OCCO2,9.32%
17,CCOC(=O)c1ccccc1N/C=C/C(=O)c1cccs1,-14.9%
18,COC(=O)c1c(C)[nH]c(C(=O)OC(C)C(=O)N(C)C2CCCCC2)c1C (stereo not drawn),-2.13%
19,CC(C)c1ccc(/C=C/C(=O)NCCCN2CCOCC2)cc1,-39%
20,Cc1ccc(CN(CC(=O)NCC2CCCO2)S(=O)(=O)c2ccc(C)cc2)cc1 (stereo not drawn),-1.71%
21,CN1CCN(c2ccc(NC(=S)NC(=O)/C=C/c3ccco3)cc2)CC1,-7.96%
